Experimental data from PubChem BioAssay AID1159580 (chemical genetic matrix, 2015).
Where “and” joins values, the source holds several entries; their conditions need not be identical. Identical values can stand only once. The whole screen tested about 5,500 compounds, of which about 2,000 (36%) were called active. Inconclusive results (about 18%) are left out. Cut-off read from the data, not from the text of the source: active = normalized growth mostly below about 0.91 (no sharp cut-off); inconclusive = no clear call, values can overlap the other calls; inactive = mostly above about 0.92. This is one part of the list.

Test: chemical genetic growth profiling, strain panel (AID 1159580);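 note: tested at 20 µM; growth read once vehicle control cultures reached saturation at 30 °C; 1 = growth at the plate median or of vehicle wells; lower values mean less growth of the strain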
Settings: growth OD

Measured: normalized growth

CC(N)C(=O)OC(C)(C)Cc1ccc(Cl)cc1 (stereo unspecified)
inactive: S. cerevisiae deletion strains, locus YJR075W, strain HOC1, stronger effect = lower value 0.986 and 1 | S. cerevisiae deletion strains, locus YKL009W, strain mrt4, stronger effect = lower value 0.922 | S. cerevisiae deletion strains, locus YKL068W, stronger effect = lower value 0.992 | S. cerevisiae deletion strains, locus YKL085W, strain MDH1 (second series), stronger effect = lower value 0.98 | S. cerevisiae deletion strains, locus YKL085W, strain MDH1, stronger effect = lower value 0.98 | S. cerevisiae deletion strains, locus YKL160W, strain elf1, stronger effect = lower value 1.02 | S. cerevisiae deletion strains, locus YKL190W, strain CNB1, stronger effect = lower value 0.989 | S. cerevisiae deletion strains, locus YKR001C, strain vps1, stronger effect = lower value 1.03 | S. cerevisiae deletion strains, locus YKR026C, strain gcn3, stronger effect = lower value 0.998 | S. cerevisiae deletion strains, locus YKR091W, strain srl3, stronger effect = lower value 1.01 | S. cerevisiae deletion strains, locus YLL001W, strain dnm1, stronger effect = lower value 0.977 | S. cerevisiae deletion strains, locus YLL026W, stronger effect = lower value 1.01 | S. cerevisiae deletion strains, locus YLL041C, strain sdh2, stronger effect = lower value 1.02 | S. cerevisiae deletion strains, locus YLR027C, strain aat2, stronger effect = lower value 1.01 | S. cerevisiae deletion strains, locus YLR039C, strain RIC1, stronger effect = lower value 1.03 | S. cerevisiae deletion strains, locus YLR058C, strain SHM2, stronger effect = lower value 0.97 | S. cerevisiae deletion strains, locus YLR102C, strain apc9, stronger effect = lower value 0.995 | S. cerevisiae deletion strains, locus YLR113W, strain HOG1, stronger effect = lower value 1.01 | S. cerevisiae deletion strains, locus YLR221C, strain rsa3, stronger effect = lower value 1.02 | S. cerevisiae deletion strains, locus YLR258W, strain gsy2, stronger effect = lower value 1.02 | S. cerevisiae deletion strains, locus YLR262C, strain YPT6 (second series), stronger effect = lower value 1.06 | S. cerevisiae deletion strains, locus YLR262C, strain YPT6, stronger effect = lower value 0.986 | S. cerevisiae deletion strains, locus YLR268W, strain sec22, stronger effect = lower value 1.07 | S. cerevisiae deletion strains, locus YLR320W, strain mms22, stronger effect = lower value 1.04 | S. cerevisiae deletion strains, locus YLR330W, strain CHS5, stronger effect = lower value 0.988 | S. cerevisiae deletion strains, locus YLR342W, strain FKS1 (second series), stronger effect = lower value 0.928 | S. cerevisiae deletion strains, locus YLR342W, strain FKS1, stronger effect = lower value 1.02 | S. cerevisiae deletion strains, locus YLR357W, strain rsc2, stronger effect = lower value 1.03 | S. cerevisiae deletion strains, locus YLR370C, strain arc18, stronger effect = lower value 1.01 | S. cerevisiae deletion strains, locus YLR371W, strain rom2, stronger effect = lower value 0.986 | S. cerevisiae deletion strains, locus YLR384C, strain iki3, stronger effect = lower value 1.01 | S. cerevisiae deletion strains, locus YLR418C, strain cdc73, stronger effect = lower value 0.983 | S. cerevisiae deletion strains, locus YML016C, strain PPZ1, stronger effect = lower value 0.984 | S. cerevisiae deletion strains, locus YML032C, strain rad52, stronger effect = lower value 0.982 | S. cerevisiae deletion strains, locus YML120C, strain ndi1, stronger effect = lower value 1.02 | S. cerevisiae deletion strains, locus YML124C, strain tub3, stronger effect = lower value 0.985 | S. cerevisiae deletion strains, locus YMR058W, strain fet3, stronger effect = lower value 1.03 | S. cerevisiae deletion strains, locus YMR078C, strain ctf18, stronger effect = lower value 0.98 | S. cerevisiae deletion strains, locus YMR125W, strain sto1, stronger effect = lower value 1.01 | S. cerevisiae deletion strains, locus YMR129W, stronger effect = lower value 1.02 | S. cerevisiae deletion strains, locus YMR205C, strain PFK2, stronger effect = lower value 1.02 | S. cerevisiae deletion strains, locus YMR223W, strain ubp8, stronger effect = lower value 0.94 | S. cerevisiae deletion strains, locus YMR231W, strain pep5, stronger effect = lower value 1.02 | S. cerevisiae deletion strains, locus YMR263W, strain SAP30, stronger effect = lower value 0.984 and 1.02 | S. cerevisiae deletion strains, locus YMR307W, strain GAS1, stronger effect = lower value 1.04 | S. cerevisiae deletion strains, locus YNL067W, strain RPL9B, stronger effect = lower value 0.996 | S. cerevisiae deletion strains, locus YNL071W, strain lat1, stronger effect = lower value 1.02 | S. cerevisiae deletion strains, locus YNL128W, strain TEP1, stronger effect = lower value 0.975 and 1.02 | S. cerevisiae deletion strains, locus YNL153C, strain GIM3, stronger effect = lower value 0.992 | S. cerevisiae deletion strains, locus YNL175C, strain NOP13, stronger effect = lower value 1.04 | S. cerevisiae deletion strains, locus YNL183C, strain NPR1, stronger effect = lower value 0.982 | S. cerevisiae deletion strains, locus YNL197C, strain WHI3, stronger effect = lower value 1.09 | S. cerevisiae deletion strains, locus YNL209W, strain ssb2, stronger effect = lower value 1.02 | S. cerevisiae deletion strains, locus YNL224C, strain SQS1, stronger effect = lower value 1.05 | S. cerevisiae deletion strains, locus YNL233W, strain BNI4, stronger effect = lower value 0.983 | S. cerevisiae deletion strains, locus YNL248C, strain rpa49, stronger effect = lower value 1.02 | S. cerevisiae deletion strains, locus YNL250W, strain rad50, stronger effect = lower value 0.975 | S. cerevisiae deletion strains, locus YNL271C, strain bni1, stronger effect = lower value 1 | S. cerevisiae deletion strains, locus YNL298W, strain CLA4, stronger effect = lower value 0.981 | S. cerevisiae deletion strains, locus YNL307C, strain MCK1, stronger effect = lower value 0.972 | S. cerevisiae deletion strains, locus YNL322C, strain KRE1 (second series), stronger effect = lower value 1.01 | S. cerevisiae deletion strains, locus YNL322C, strain KRE1, stronger effect = lower value 0.986 | S. cerevisiae deletion strains, locus YNR049C, strain mso1, stronger effect = lower value 1.01 | S. cerevisiae deletion strains, locus YNR052C, strain pop2, stronger effect = lower value 0.986 | S. cerevisiae deletion strains, locus YOL006C, strain TOP1, stronger effect = lower value 1.05 | S. cerevisiae deletion strains, locus YOL012C, strain htz1 1 | S. cerevisiae deletion strains, locus YOL147C, strain pex11, stronger effect = lower value 0.988 | S. cerevisiae deletion strains, locus YOR001W, strain rrp6, stronger effect = lower value 1.06 | S. cerevisiae deletion strains, locus YOR061W, strain CKA2, stronger effect = lower value 0.975 | S. cerevisiae deletion strains, locus YOR069W, strain VPS5, stronger effect = lower value 0.981 | S. cerevisiae deletion strains, locus YOR070C, strain gyp1, stronger effect = lower value 1.02 | S. cerevisiae deletion strains, locus YOR080W, strain dia2, stronger effect = lower value 1.03 | S. cerevisiae deletion strains, locus YOR083W, strain WHI5 (second series), stronger effect = lower value 1.04 | S. cerevisiae deletion strains, locus YOR083W, strain WHI5, stronger effect = lower value 1.01 | S. cerevisiae deletion strains, locus YOR106W, strain vam3, stronger effect = lower value 1.07 | S. cerevisiae deletion strains, locus YOR136W, strain idh2, stronger effect = lower value 0.977 | S. cerevisiae deletion strains, locus YOR144C, strain elg1, stronger effect = lower value 0.988 | S. cerevisiae deletion strains, locus YOR184W, strain ser1, stronger effect = lower value 0.993 | S. cerevisiae deletion strains, locus YOR231W, strain MKK1, stronger effect = lower value 1.02 | S. cerevisiae deletion strains, locus YOR265W, strain rbl2, stronger effect = lower value 1.01 | S. cerevisiae deletion strains, locus YOR270C, strain vph1, stronger effect = lower value 1.09 | S. cerevisiae deletion strains, locus YOR290C, strain snf2, stronger effect = lower value 1.02 | S. cerevisiae deletion strains, locus YOR316C, strain cot1, stronger effect = lower value 0.99 | S. cerevisiae deletion strains, locus YPL051W, strain arl3, stronger effect = lower value 1.02 | S. cerevisiae deletion strains, locus YPL055C, strain LGE1, stronger effect = lower value 0.937 and 1.01 | S. cerevisiae deletion strains, locus YPL078C, strain atp4, stronger effect = lower value 1.01 | S. cerevisiae deletion strains, locus YPL106C, strain sse1, stronger effect = lower value 1.07 | S. cerevisiae deletion strains, locus YPL240C, strain hsp82, stronger effect = lower value 0.977 | S. cerevisiae deletion strains, locus YPL241C, strain CIN2, stronger effect = lower value 0.994 and 1.01 | S. cerevisiae deletion strains, locus YPL256C, strain CLN2, stronger effect = lower value 1.03 | S. cerevisiae deletion strains, locus YPR119W, strain clb2, stronger effect = lower value 0.989 | S. cerevisiae deletion strains, locus YPR141C, strain kar3, stronger effect = lower value 0.974 | S. cerevisiae deletion strains, locus YPR163C, strain tif3, stronger effect = lower value 0.993 | S. cerevisiae deletion strains, locus YPR167C, strain met16, stronger effect = lower value 0.993 | S. cerevisiae deletion strains, strain wtn01, stronger effect = lower value 0.995 | S. cerevisiae strains, strain wild type, stronger effect = lower value 0.982
